This excerpt belongs to a sample that is enriched for hits.
Shiga inhibitor = A qHTS for Small Molecule Inhibitors of Shiga Toxin; Vero cells, Shiga toxin protein synthesis inhibition reporter; inhibition, % at 38.7 µM; AID 2315, 2010; 290,000 tested, 9.2% active; in the data active means inhibition mostly above about 28%, no sharp cut-off; inactive means mostly below about 43%; further: 0% is about no effect
CHX counter = Cycloheximide Counterscreen for Small Molecule Inhibitors of Shiga Toxin; cell reporter, cycloheximide protein synthesis inhibition counterscreen; max response, %; 300,000 tested, 12% active; AID 2314, 2010; in the data active means max response mostly above about 13%, no sharp cut-off; inactive means mostly below about 14%; further: read at 38.3 µM for the half of the compounds with a filed dose; 0% is about no effect
Sm TGR inh = qHTS Assay for the Inhibitors of Schistosoma Mansoni Peroxiredoxins; Schistosoma mansoni thioredoxin glutathione reductase (TGR), Q962Y6; purified TGR, DTNB reduction, TNB absorbance 405 nm; Potency, µM (top dose mostly 114 µM), without a hit: at the highest dose activity change, negative = inhibition, hits mostly inhibitors; 360,000 tested, 3% active; AID 485364, 2010; further: potency means the concentration at half of the fitted maximal effect; on the % scale 0 is the no-effect control and ±100 the full control effect; nearly all actives have a fitted effect of over 60% in size
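Kinetic colorimetric format: TGR-catalysed, NADPH-driven DTNB reduction monitored via TNB absorbance. Enzyme dispensed at 20 nM; compound exposure 15 min at room temperature before reaction start.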
FBPA Giardia inh = qHTS Assay for Inhibitors of Fructose-1,6-bisphosphate Aldolase from Giardia Lamblia | 290,000 tested, 0.71% active | Potency, µM (titrated, usually from 59.6 µM), inactives show at the top dose activity, negative = inhibition, actives largely listed as inhibitors | AID 2451, 2010 | A8B2U2 | purified Giardia FBPA; further: potency means the concentration at half of the fitted maximal effect; on the % scale 0 is the no-effect control and ±100 the full control effect; nearly all actives have a fitted effect of over 55% in size
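Giardia FBPA (40 nM reagent) was preincubated 10 min at RT with compound (up to 57.5 uM final), then substrate plus GAPDH/TPI/NAD/arsenate coupling system with diaphorase/resazurin was added; resorufin fluorescence (525/598 nm) was read after 20 min.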
Tb PYK inh = qHTS of Trypanosoma Brucei Inhibitors; AID 624173, 2012; Potency, µM (series often up to 76.8 µM), without a hit: at the top dose activity, negative = inhibition, actives largely listed as inhibitors; TbPYK enzyme, Kinase-Glo Plus ATP luminescence, 45 min; 410,000 tested, 0.12% active; pyruvate kinase (Trypanosoma brucei), Q57TT1; further: potency means the concentration at half of the fitted maximal effect; on the % scale 0 is the no-effect control and ±100 the full control effect; nearly all actives have a fitted effect of over 50% in size
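ADP (130 uM final) triggers the TbPYK reaction after compound addition; incubation is 45 min at room temperature. Kinase-Glo Plus is then added and luminescence imaged. Normalized data are fitted to concentration-effect curves.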
LmPK inh = qHTS Assay for Inhibitors of Leishmania Mexicana Pyruvate Kinase (LmPK) | Q27686 | purified LmPK, Kinase-Glo ATP luminescence, 1 h | Potency, µM (titrated, usually from 57.5 µM), without a hit: top-dose activity change, negative = inhibition, hits mostly inhibitors | 290,000 tested, 0.37% active; further: potency means the concentration at half of the fitted maximal effect; on the % scale 0 is the no-effect control and ±100 the full control effect
Target sequence (Q27686 whole entry, looked up): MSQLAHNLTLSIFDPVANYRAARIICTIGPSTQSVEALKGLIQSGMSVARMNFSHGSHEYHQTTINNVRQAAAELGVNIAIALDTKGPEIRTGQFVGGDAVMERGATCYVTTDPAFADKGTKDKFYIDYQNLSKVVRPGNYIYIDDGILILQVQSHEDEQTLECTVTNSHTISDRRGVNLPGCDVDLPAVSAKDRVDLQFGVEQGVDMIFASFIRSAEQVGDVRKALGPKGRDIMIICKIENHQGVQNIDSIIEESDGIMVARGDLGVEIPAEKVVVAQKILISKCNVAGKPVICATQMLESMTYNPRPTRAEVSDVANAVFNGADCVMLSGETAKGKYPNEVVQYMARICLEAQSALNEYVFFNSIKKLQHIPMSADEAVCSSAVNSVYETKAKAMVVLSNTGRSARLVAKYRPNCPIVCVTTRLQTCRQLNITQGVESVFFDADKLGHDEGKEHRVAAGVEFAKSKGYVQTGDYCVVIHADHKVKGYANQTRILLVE
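Purified LmPK (0.1 nM) converted ADP (0.1 mM) to ATP with PEP (0.5 mM) in imidazole buffer pH 7.2 with KCl and MgCl2, 1 h at room temperature. ATP was read by Kinase-Glo luminescence; data normalized to uninhibited and no-enzyme controls.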
* marks the source's active call; other numbers are inactive results; ? = inconclusive; · = not tested or not shown; ! = not active in a repeat; [ ] = remark or other dose. Unless noted, the call rests on the fitted dose curve; in most records, active means well fitted curve in the direction sought with a large enough effect; inconclusive means small, poorly fitted or top-dose-only effect, or another doubt; inactive means no such curve, though single readings can be large; an effect the other way counts as inactive or inconclusive.

SMILES | Shiga inhibitor | CHX counter | Sm TGR inh | FBPA Giardia inh | Tb PYK inh | LmPK inh
COc1cc2[nH]c(=O)n(Cc3ccc(C(=O)NCc4ccccc4)cc3)c(=O)c2cc1OC | · | · | 1.1% | · | -1.2% | ·
CC1(c2ccc(NC(=O)c3ccccc3F)cc2)CC1(Cl)Cl (stereo not drawn) | · | 34.9* | 6.7% | -0.4% | 1.3% | 4.2%
O=C(CSc1nnc(NC(=O)c2ccccc2F)s1)NCc1ccc(F)cc1 | 107.3* | 40.9* | 3.7% | -22.0% | 2.2% | 0.6%
O=C(Nc1nnc(-c2ccccc2Cl)s1)c1ccccc1F | -1.4 | -1.5 | 28.2µM* | 5.3% | -7.5% | -3.8%
Nc1nnc(SCCOc2ccccc2)s1 | 26.6* | 16.6* | 5.0% | 1.1% | -14.4% | -0.6%
Cc1ccc(-c2nnc(Nc3ccc(Br)cc3)c3ccccc23)cc1S(=O)(=O)NCC1CCCO1 (stereo not drawn) | · | · | -7.9% | · | -5.1% | ·
Cc1ccc2nc(Cl)c3cc(C(=O)NC4CCCCC4)sc3c2c1 | · | · | -3.6% | · | -7.0% | ·
CCc1cccc(NC(=O)Cn2nc3c4cc(F)ccc4n(Cc4cccc(C)c4)cc-3c2=O)c1 | · | · | 4.8% | · | -6.6% | ·
COc1cccc(C(=O)Nc2c(C(=O)c3ccc(F)cc3)oc3ccccc23)c1 | · | · | 1.0% | · | 3.8% | ·
COc1ccc(CNC(=O)c2cn(Cc3ccccc3F)c(=O)s2)cc1 | · | · | · | · | -1.3% | ·
CC(=O)N1c2ccc(S(=O)(=O)NCC3CCC(C(=O)Nc4cc(C)ccc4C)CC3)cc2CC1C (stereo not drawn) | · | · | 4.4% | · | 4.6% | ·
CN1CCN(C(=O)c2cc3cc(Cl)ccc3[nH]2)CC1 | 27.7 | 12.4*! | -0.5% | -1.9% | -2.8% | -4.3%
COc1ccc(NC(=O)CC2C(=O)N(c3ccc(C)cc3)C(=O)N2Cc2cccnc2)cc1 (stereo not drawn) | · | · | 1.6% | · | 0.3% | ·
O=C(NCCc1ccc(F)cc1)C(=O)NCC(c1ccco1)S(=O)(=O)c1ccccc1 (stereo not drawn) | · | · | -23.1% | · | -5.6%[15.4 µM] | ·
N/C(=N\OC(=O)COc1ccc(Br)cc1Cl)c1ccccn1 | 44.8 | 50.1* | 0.6% | 2.0% | -13.3% | -21.1%
Cc1ccc(NC(=S)NCC23C=CC(O2)C2C(=O)N(c4ccc(C)cc4)C(=O)C23)cc1 (stereo not drawn) | 7.2 | 56.4* | 5.01µM* | -4.2% | -13.0% | 1.9%
Cc1nn(-c2ccc(N3CCCCC3)nn2)c(C)c1CCC(=O)Nc1cccc(F)c1 | 83.7* | 44.3* | 3.0% | 29.5% | 0.7% | 0.6%
S=c1[nH]ncn1/N=C/c1cccs1 | -6.8 | -1.5 | -3.9% | ? | -12.7% | -10.6%
CC(=O)c1ccc(NC(=O)c2cccc(NC(=O)N3CCSc4ncccc43)c2)cc1 | · | · | 1.0% | · | -2.6%[15.4 µM] | ·
O=C(c1cc(-c2ccc(Cl)c(Cl)c2)on1)N1CCCC1 | 35.6* | 21.0* | 5.7% | 5.9% | · | 4.7%
Cc1ccc2oc(-c3ccccc3)c(C(=O)O)c(=O)c2c1 | 80.0* | 44.1* | -1.5% | -1.2% | 2.4% | -3.8%
COc1cccc(NC(=O)Nc2nnc(-c3ccccc3SCc3ccccc3)s2)c1 | -6.5 | -4.6 | -16.2% | 7.6% | 2.0% | 5.4%
COC(=O)CCC(=O)OC1(C)C(=O)C=C2C=C(C3CC3)N(Cc3ccco3)C=C2C1=O (stereo not drawn) | -2.4 | -3.9 | 31.6µM* | ? | -0.6% | -3.6%[11.5 µM]
N/C(=N\OC(=O)c1ccccc1)c1ccncc1 | 87.2* | 45.7* | 15.1% | 6.2% | -2.0% | -23.6%
O=C(c1cc(-c2ccc(F)cc2)on1)N1CCCCCC1 | 114.8* | 46.2* | 0.9% | 5.0% | 7.8% | -3.4%
Cc1cc(Br)ccc1OCC(=O)N1CCCCCC1 | 27.3 | 24.8* | 0.6% | 5.8% | 0.2% | 0.2%
CCOC(=O)C1(CCCc2ccccc2)CCN(C(=O)c2cncs2)CC1 | 11.3 | -3.2 | 18.4% | 2.4% | -4.8% | 3.6%
COc1cc(C(=O)NCc2ccc(-c3nc4ccccc4s3)cc2)cc(OC)c1OC | 73.9* | 26.5* | 1.5% | 3.9% | 3.2% | 4.0%
